This passage reports composite z-score and z-score results from PubChem BioAssay.

Structures are written as SMILES. Activity calls are given as the source filed them.

Experiment [1] is described as follows: small molecules captured by biotinylated probe aFSTL3 – biochemical, small-molecule microarray, fluorescence 635/667, stem cell growth factor project, primary screen (AID 1064).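 Further: measures binding of the biotinylated anti-FSTL3 antibody to printed compounds.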 To be noted: higher = more signal.
A short description of experiment [2]: binders from COS7 lysate, DM2A8 probe, primary screen, torsin A project, cell lysate, small-molecule microarray, fluorescence 635/667 (AID 1065). To be noted: higher = more signal, COS7 lysate expressing mutant human TOR1A.
Experiment [3] in a line: small molecules captured by biotinylated probe aFGF2 – biochemical, small-molecule microarray, fluorescence 635/667, stem cell growth factor project, primary screen (AID 1067).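 Further: measures binding of biotinylated aFGF2 protein to printed compounds on slides; z-score merges feature fluorescence and signal-to-noise across triplicate slides.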 To be noted: higher = more signal.
Experiment [4] in a line: small molecules captured by biotinylated probe aFGF10 – biochemical, small-molecule microarray, fluorescence 635/667, stem cell growth factor project, primary screen (AID 1071).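 Further: score merges 667 nm spot intensity and signal to noise from triplicate slides.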 To be noted: higher = more signal.
In experiment [5] the target is Neurogenic locus notch homolog protein 2 (Homo sapiens) (UniProt Q04721). Description: small molecules binding Notch2 protein – biochemical, small-molecule microarray, 635 nm fluorescence, stem cell growth factors, primary screen (AID 1073). To be noted: higher = more signal.
Sequence of Neurogenic locus notch homolog protein 2 (Homo sapiens) (Q04721 whole entry, looked up, canonical isoform): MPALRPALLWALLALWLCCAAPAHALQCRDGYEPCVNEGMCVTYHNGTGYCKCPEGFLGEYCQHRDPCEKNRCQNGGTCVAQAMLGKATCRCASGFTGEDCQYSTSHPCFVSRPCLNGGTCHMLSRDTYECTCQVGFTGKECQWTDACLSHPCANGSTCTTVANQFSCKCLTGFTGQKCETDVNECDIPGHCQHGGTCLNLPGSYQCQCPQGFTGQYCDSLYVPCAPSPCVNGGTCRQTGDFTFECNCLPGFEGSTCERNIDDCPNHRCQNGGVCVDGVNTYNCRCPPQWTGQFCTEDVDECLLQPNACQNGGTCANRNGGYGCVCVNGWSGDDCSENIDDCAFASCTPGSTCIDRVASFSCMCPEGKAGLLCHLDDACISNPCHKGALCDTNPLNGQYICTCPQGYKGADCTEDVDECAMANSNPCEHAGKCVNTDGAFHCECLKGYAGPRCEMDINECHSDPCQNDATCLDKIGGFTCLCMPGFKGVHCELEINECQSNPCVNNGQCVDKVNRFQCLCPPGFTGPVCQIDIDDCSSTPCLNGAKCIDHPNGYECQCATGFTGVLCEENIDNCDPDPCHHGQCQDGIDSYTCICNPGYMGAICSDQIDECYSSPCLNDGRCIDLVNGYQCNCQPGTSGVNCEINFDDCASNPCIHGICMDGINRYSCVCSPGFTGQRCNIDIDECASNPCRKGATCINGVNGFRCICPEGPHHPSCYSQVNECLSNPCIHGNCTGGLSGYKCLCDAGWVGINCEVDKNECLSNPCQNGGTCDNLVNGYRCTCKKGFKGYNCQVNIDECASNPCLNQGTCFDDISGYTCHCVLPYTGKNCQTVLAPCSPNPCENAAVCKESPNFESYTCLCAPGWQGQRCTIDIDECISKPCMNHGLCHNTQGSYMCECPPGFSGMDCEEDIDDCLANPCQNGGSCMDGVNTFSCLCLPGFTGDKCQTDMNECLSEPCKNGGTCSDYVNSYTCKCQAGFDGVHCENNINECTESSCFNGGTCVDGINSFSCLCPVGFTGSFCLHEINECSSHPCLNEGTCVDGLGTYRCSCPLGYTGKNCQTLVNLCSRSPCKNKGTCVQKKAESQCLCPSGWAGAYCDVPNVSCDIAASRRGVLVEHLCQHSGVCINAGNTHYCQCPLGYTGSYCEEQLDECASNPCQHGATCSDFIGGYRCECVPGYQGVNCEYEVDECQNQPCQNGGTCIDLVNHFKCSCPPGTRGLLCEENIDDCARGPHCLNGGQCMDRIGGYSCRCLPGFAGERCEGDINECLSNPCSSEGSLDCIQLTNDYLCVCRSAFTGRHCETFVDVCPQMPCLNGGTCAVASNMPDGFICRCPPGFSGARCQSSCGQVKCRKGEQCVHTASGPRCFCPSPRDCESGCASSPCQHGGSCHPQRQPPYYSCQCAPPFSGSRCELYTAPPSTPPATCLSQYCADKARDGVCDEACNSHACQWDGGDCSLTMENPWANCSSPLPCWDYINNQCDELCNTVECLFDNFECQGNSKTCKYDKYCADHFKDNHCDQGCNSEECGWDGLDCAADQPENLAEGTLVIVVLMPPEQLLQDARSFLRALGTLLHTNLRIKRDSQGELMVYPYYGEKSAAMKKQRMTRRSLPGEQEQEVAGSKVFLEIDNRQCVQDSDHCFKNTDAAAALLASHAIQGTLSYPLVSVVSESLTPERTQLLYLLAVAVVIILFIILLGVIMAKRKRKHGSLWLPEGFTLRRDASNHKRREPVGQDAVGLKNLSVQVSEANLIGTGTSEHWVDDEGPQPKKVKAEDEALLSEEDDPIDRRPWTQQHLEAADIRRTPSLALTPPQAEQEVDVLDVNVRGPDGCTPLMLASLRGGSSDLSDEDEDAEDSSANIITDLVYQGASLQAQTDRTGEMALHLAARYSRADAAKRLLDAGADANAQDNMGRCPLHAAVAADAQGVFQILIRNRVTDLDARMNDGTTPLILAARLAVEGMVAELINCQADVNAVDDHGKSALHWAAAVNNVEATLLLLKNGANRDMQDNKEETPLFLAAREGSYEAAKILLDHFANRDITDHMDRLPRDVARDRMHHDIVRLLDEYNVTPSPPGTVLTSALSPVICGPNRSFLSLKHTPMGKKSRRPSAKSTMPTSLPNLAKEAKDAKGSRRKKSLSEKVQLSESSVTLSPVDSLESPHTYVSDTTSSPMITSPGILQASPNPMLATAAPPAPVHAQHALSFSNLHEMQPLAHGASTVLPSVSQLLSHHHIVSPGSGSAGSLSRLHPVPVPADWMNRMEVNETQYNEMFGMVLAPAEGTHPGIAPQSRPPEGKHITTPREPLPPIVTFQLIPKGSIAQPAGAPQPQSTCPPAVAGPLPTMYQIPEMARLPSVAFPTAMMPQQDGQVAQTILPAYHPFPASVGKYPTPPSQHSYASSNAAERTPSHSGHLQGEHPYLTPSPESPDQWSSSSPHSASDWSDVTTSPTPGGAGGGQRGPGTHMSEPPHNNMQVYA
Experiment [6] concerns the target Pro-neuregulin-1, membrane-bound isoform (Homo sapiens) (UniProt Q02297). Description: small molecules binding neuregulin-1 protein – biochemical, small-molecule microarray, fluorescence 635/667, psychiatric disease protein project, primary screen (AID 1075).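 Further: score combines 667 nm spot fluorescence with signal to noise.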 To be noted: NRG1 binding, 635 nm fluorescence, higher = more signal.
Experiment [7] has as its system Neuregulin-1 EGF-like domain. The experiment in a line: small molecules binding NRG1 EGF domain – biochemical, small-molecule microarray, 635 nm fluorescence, primary screen (AID 1081).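 Further: binding of the protein to compounds printed on small-molecule microarray slides.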 To be noted: higher = more signal.
Experiment [8] can be described thus: FRG1 expression reporter modulators in myotubes – cell-based, C2C12 myotubes, firefly/Renilla luciferase, luminescence, FRG1 inhibition for FSHD, primary screen (AID 1084). To be noted: FRG1 promoter luciferase, higher = more signal, called active from +8 up or from −8 down.
Experiment [9] in a line: small molecules captured by biotinylated probe aFST – biochemical, small-molecule microarray, fluorescence 635/667, stem cell growth factor project, primary screen (AID 1086).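 Further: score merges 667 nm fluorescence with signal-to-noise of each printed compound spot.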 To be noted: higher = more signal.
A short description of experiment [10]: binders of probe aHhip on microarray, primary screen, stem cell growth factor project, biochemical, small-molecule microarray, fluorescence 635/667 (AID 1087).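 Further: score merges spot fluorescence at 667nm with spot signal to noise ratio.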 To be noted: higher = more signal.
Experiment [11] deals with PRMT1 (protein arginine N-methyltransferase 1). Description: small molecules binding arginine methyltransferase PRMT1 – biochemical, small-molecule microarray, 635 nm fluorescence, primary screen (AID 1088).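 Further: binding of Prmt1 protein to compounds spotted on small-molecule microarray slides.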 To be noted: higher = more signal.
The nature of experiment [12]: growth effects on S. cerevisiae YJM789 – YJM789 clinical isolate, OD600, 24 h, basal, primary screen (AID 1089).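 Further: growth of clinical yeast isolate S. cerevisiae YJM 789 seeded 1000 cells per well; test concentration not given here.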 To be noted: higher = more signal, called active from +8 up or from −8 down.
Experiment [13] in a line: S. pombe growth modifiers, basal conditions – strain 972, OD600, 24 h, no modulator, primary screen (AID 1090).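 Further: basal condition with compound alone and no growth modifier present; test concentration not given here.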 To be noted: S. pombe 972 growth, higher = more signal, called active from +8 up or from −8 down.
Experiment [14] can be described thus: budding yeast growth modifiers under rapamycin – strain BY4716, OD600, 96 h, primary screen (AID 1091). Further: test concentration not given here. To be noted: S. cerevisiae BY4716 + rapamycin, higher = more signal, called active from +8 up or from −8 down.
Experiment [15] has as its target Torsin-1A-interacting protein 2 (Homo sapiens) (UniProt Q8NFQ8). Description: small molecules binding lysate-expressed LULL1 – cell lysate, human LULL1 lysate, 635/667 nm fluorescence, primary screen (AID 1092).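 Further: probe is lysate of COS7 cells overexpressing human LULL1; score merges per-feature 667 nm fluorescence with signal-to-noise.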 To be noted: small-molecule microarray, hLULL1 lysate binding, 635 nm fluorescence; higher = more signal.
A short description of experiment [16]: optical density change of DRC41 E. coli – strain DRC41, OD650, 24 h, E. coli filamentation project, primary screen (AID 1093).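 Further: MC1000 strain lacking acrAB efflux and sulA so SOS filamentation is blocked; test concentration not given here.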 To be noted: E. coli DRC41 growth, higher = more signal, called active from +8 up or from −8 down.
Experiment [17] can be described thus: probe aLefty2 binding to arrayed compounds – biochemical, biotinylated probe, 635/667 nm fluorescence, primary screen (AID 1094).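 Further: score merges spot fluorescence near 667 nm with spot signal-to-noise ratio.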 To be noted: small-molecule microarray, higher = more signal.
Experiment [18] concerns Noggin (protein binding on small-molecule microarray). Description: small molecules binding Noggin protein – biochemical, 635/667 nm fluorescence, primary screen (AID 1095).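 Further: score merges 667 nm feature fluorescence with signal to noise over triplicate slides.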 To be noted: 635 nm fluorescence, higher = more signal.
The target of experiment [19] is Neurogenic locus notch homolog protein 3 (Homo sapiens) (UniProt Q9UM47). The experiment in a line: small molecules binding NOTCH3 protein – biochemical, 635/667 nm fluorescence, primary screen (AID 1096). To be noted: small-molecule microarray, 635 nm fluorescence, higher = more signal.
The nature of experiment [20]: probe aEGFR binding to arrayed compounds – biochemical, biotinylated probe, 635/667 nm fluorescence, primary screen (AID 1097).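 Further: probe is a biotinylated anti-EGFR antibody binding compounds printed on slides; score combines fluorescence near 667 nm and signal to noise of each spot.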 To be noted: small-molecule microarray, higher = more signal.

Sequence of Torsin-1A-interacting protein 2 (Homo sapiens) (Q8NFQ8 whole entry, looked up): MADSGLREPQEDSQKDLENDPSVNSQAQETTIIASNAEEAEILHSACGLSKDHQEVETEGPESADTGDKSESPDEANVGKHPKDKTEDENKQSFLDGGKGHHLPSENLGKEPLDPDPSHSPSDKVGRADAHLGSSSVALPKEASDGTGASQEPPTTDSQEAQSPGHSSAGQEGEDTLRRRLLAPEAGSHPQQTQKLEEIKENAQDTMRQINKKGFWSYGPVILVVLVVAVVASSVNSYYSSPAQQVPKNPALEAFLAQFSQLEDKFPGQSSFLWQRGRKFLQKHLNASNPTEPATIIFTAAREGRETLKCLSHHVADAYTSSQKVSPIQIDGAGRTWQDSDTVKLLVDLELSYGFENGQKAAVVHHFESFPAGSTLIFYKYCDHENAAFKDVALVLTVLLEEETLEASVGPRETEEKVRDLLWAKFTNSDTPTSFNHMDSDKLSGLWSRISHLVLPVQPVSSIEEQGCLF
Sequence of Pro-neuregulin-1, membrane-bound isoform (Homo sapiens) (Q02297 whole entry, looked up, the tested form may be a part, canonical isoform): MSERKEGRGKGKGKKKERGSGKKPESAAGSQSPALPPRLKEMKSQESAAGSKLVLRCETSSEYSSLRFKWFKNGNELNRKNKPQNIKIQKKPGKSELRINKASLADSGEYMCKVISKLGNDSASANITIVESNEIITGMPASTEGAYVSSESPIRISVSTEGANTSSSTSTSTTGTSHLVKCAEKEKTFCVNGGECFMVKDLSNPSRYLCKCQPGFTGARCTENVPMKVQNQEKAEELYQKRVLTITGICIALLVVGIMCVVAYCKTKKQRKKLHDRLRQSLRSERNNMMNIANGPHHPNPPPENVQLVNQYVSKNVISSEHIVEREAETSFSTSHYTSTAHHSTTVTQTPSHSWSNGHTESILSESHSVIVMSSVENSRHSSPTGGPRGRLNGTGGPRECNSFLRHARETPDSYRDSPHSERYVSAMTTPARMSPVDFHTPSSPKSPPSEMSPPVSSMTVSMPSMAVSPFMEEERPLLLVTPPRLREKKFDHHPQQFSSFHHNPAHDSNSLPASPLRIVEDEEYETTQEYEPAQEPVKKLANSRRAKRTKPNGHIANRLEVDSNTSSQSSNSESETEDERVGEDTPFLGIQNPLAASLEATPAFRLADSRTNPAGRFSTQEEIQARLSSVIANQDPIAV

Turning to `CCCNC(=O)[C@@H]1c2ccccc2C(=O)N(Cc2ccccc2)[C@H]1c1ccc(CO)cc1`, the composite z-score in experiment [1] is 0.0651; in experiment [2] it was -0.427; in experiment [3], -0.0861; in experiment [4] it was -0.533; in experiment [5], -0.195; in experiment [6], 1.09. The composite z-score in experiment [7] was 1.11; in experiment [9] it was -0.115; in experiment [10], 0.132; in experiment [11] it was 0.577; in experiment [15], 2.12; in experiment [17], 0.0553. In addition, the composite z-score in experiment [18] was -0.344; in experiment [19], 0.0163; in experiment [20] it was -0.152. For the same molecule, the z-score in experiment [8] is -1.14 (inactive); in experiment [12], 0.288 (inactive); in [13], -0.45 (inactive); in experiment [14] it was 0.633 (inactive); in experiment [16] it was -1.04 (inactive).
As to `COc1ccc([Si](C)(C)[C@H]2[C@H](CCn3cc(CCO)nn3)O[C@@]3(C(=O)N(Cc4ccc(N5CCOC5=O)cc4)c4ccccc43)[C@@H]2C)cc1`, the composite z-score was 0.102 in experiment [1]; 1.38 in experiment [2]; -0.0158 in [3]; 0.44 in experiment [4]; 0.14 in experiment [5]; 1.51 in experiment [6]. Further, the composite z-score in [7] is 1.07; in experiment [9] it was 0.147; in experiment [10], -0.236; in experiment [11], 1.37; in experiment [15], 1.31; in experiment [17] it was -0.103. Moreover, the composite z-score in [18] was 0.42; in [19] it was 0.928; in experiment [20], -0.212. Besides, the z-score in experiment [8] was -3.54 (inactive); in [12], 1.02 (inactive); in [13], 0.928 (inactive); in [14] it was 4.55 (inactive); in [16] it was 1.01 (inactive).
Take `CC1CC/C=C\[C@H]2OC34C=CCN(Cc5ccccc5)C(=O)[C@H]3N(CCCCCO)C(=O)[C@@H]4C2C(=O)O1` (stereo not given in full): the composite z-score in experiment [1] is 0.158; in [2], -0.467; in experiment [3] it was -0.149; in experiment [4], 0.155; in experiment [5], -0.864; in [6], -0.68. In addition, the composite z-score in experiment [7] is 1.5; in experiment [9] it was -0.677; in experiment [10], -0.312; in experiment [11], -0.822; in experiment [15] it was -0.259; in [17], -0.166. For the same molecule, the composite z-score in experiment [18] is -1.07; in experiment [19], -0.629; in [20], -0.206. Moreover, the z-score in experiment [8] was 0.367 (inactive); in experiment [12], 0.0898 (inactive); in [13], 0.0077 (inactive); in experiment [14], -0.506 (inactive); in [16] it was -0.964 (inactive).
As to `CCCCC(O)C1C=CC2C(=O)N(C3CCCCC3)C(=O)C2N1Nc1ccc(OC)cc1` (stereo not given), the composite z-score in experiment [1] was -0.362; in experiment [2], 0.139; in experiment [3], -0.0056; in [4] it was 0.441; in [5], 1.45; in experiment [6], 1.29. Besides, the composite z-score came to 1.13 in experiment [7]; 0.583 in experiment [9]; 0.107 in experiment [10]; 1.19 in experiment [11]; 2.77 in experiment [15]; 0.165 in experiment [17]. Further, the composite z-score in [18] is 0.5; in experiment [19], 1.1; in experiment [20], -0.0661. Besides, the z-score in [8] was 0.405 (inactive); in experiment [12], 0.595 (inactive); in experiment [13], 0.241 (inactive); in [14], 1.15 (inactive); in [16], 0.202 (inactive).
For `CC(C)(C)OC(=O)CC[C@]1(C(=O)N2CCCCC2)N=C(c2ccc(OCCCO)cc2)O[C@H]1c1ccccc1N=[N+]=[N-]`, the composite z-score in experiment [1] was 1.14; in [2], 0.933; in [3], -0.0328; in [4], 0.877; in experiment [5], 1.32; in [6] it was 1.42. For the same molecule, the composite z-score in experiment [7] came to 1.3; in experiment [9], 1.24; in experiment [10] it was 0.0818; in [11], 1.54; in [15], 3.05; in experiment [17], 0.292. The results for the composite z-score in experiment [18], in experiment [19] and in experiment [20] were 1.21, 1.01 and 0.872, respectively. The z-score in experiment [8] was -0.275 (inactive); in [12] it was 0.589 (inactive); in experiment [13], 0.402 (inactive); in [14], 0.73 (inactive); in experiment [16] it was 1.62 (inactive).
